Molecules are shown by their SMILES. Inconclusive results are not listed. Where a call stands in place of a potency, no number is given. Active and inactive are the calls of the source. The call rests on the fitted dose curve.

The assay can be described thus: cAMP Responsive Elements (CRE) small molecule agonists, cell-based qHTS assay (AID 1963590). Conditions: CRE-bla HEK293T, beta-lactamase FRET ratio, 3 h; series mostly up to 92.4 µM. From the text:
U.S. Tox21 Program National Center for Advancing Translational Sciences [NCATS] Division of Preclinical Innovation [DPI] U.S. Environmental Protection Agency [EPA] National Institutes of Environmental Health Sciences [NIEHS] National Toxicology Program [NTP] U.S. Food and Drug Administration [FDA] Tox21 Assay Overview: CREB (cyclic-AMP Responsive Element Binding Protein) is a cellular transcription factor. It binds to certain DNA sequences called cAMP Responsive Elements (CRE) and regulates the transcription of the genes. […] This cell line can be used to find agonists/antagonists of the cyclic AMP signaling pathway. The activation of the report gene under culture conditions can be detected by fluorescence intensity. This cell line has been used to screen the Tox21 10K compound library to identify agonists that induce oxidative stress.
Tox21 Assay Protocol Summary: CRE-bla Hek 293T cells were suspended in assay medium (DMEM containing 10% dialyzed FBS, 0.1 mM NEAA, 1 mM sodium pyruvate and 25 mM HEPES) and dispensed at 2,000 cells/5 uL /well into 1536-well black wall/clear bottom plates using a Multidrop Combi (ThermoFisher Scientific, Waltham, MA) dispenser. After the assay plates were incubated at 37 C/5% CO2 for 18 hrs, 23 nL of compounds dissolved in DMSO, positive controls or DMSO only was transferred to the assay plate by a pintool workstation (Kalypsys, San Diego, CA). After the plates were incubated at 37 C/5% CO2 for 3 hrs, 1 uL of LiveBLAzer B/G FRET substrate (Invitrogen, Carlsbad, CA) was added to each well using Bioraptr Flying Reagent Dispenser (FRD, Aurora Discovery, San Diego, CA). The plates were incubated at room temperature for 2 h.
A general note: qHTS replaces the single test concentration by a dilution series.
Take `CNC(=O)O/N=C/C(C)(C)S(C)=O` (stereo not given): the Potency result is “inactive”.

With `N#CCBr`, the Potency result was “inactive”.

In the case of `CCn1cc[n+](C)c1`, the Potency result was “inactive”.

As to `COC(=O)c1cncn1C(C)c1ccccc1` (stereo not given), the Potency result is “inactive”.

Take `O=S(=O)(O)O`: the Potency entry was “inactive”.

For the compound `CCOP(=S)(OCC)SCSC(C)(C)C`, the Potency entry was “inactive”.

Take `COP(=O)(OC)OC`: the Potency entry is “inactive”.

`C=CCSSCC=C`: the Potency result is “inactive”.

On to `NC(=O)CN1CCCC1=O`, for which the Potency entry is “inactive”.

As for `CC1COC2(c3ccccc3Cl)c3cc(Cl)ccc3NC(=O)CN12` (stereo not given), the Potency result was “inactive”.

As to `C[N+](C)(C)C`, the Potency result is “inactive”.

On to `FC(Cl)(Cl)Cl`, for which the Potency entry is “inactive”.

For the compound `CCCCOCC1CO1` (stereo not given), the Potency entry is “inactive”.

Turning to `O=S(=O)(Cl)Cl`, the Potency result is “inactive”.

Consider `CCCCSP(=O)(SCCCC)SCCCC`, for which the Potency entry is “inactive”.

With `Cc1ccccc1O`, the Potency entry was “inactive”.

Consider `CCCC[n+]1cccc(C)c1`, for which the Potency result is “inactive”.

For the compound `CCCCCCCCCC(CC)c1ccc(S(=O)(=O)O)cc1` (stereo not given), the Potency result was “inactive”.

Turning to `CCC(=O)OC1(c2ccccc2)CCN(C)CC1`, the Potency entry is “inactive”.

As to `CCCCCCCCOC(=O)c1ccc(C(=O)OCCCCCCCC)c(C(=O)OCCCCCCCC)c1`, the Potency entry was “inactive”.

With `CCOP(=S)(OCC)Oc1ccc([N+](=O)[O-])cc1`, the Potency result was “inactive”.

On to `O=S(=O)(Oc1ccc(Cl)cc1)c1ccc(Cl)cc1`, for which the Potency result was “inactive”.

Regarding `O=[N+]([O-])c1cc(Cl)ccc1Cl`, the Potency entry is “inactive”.

Regarding `O=S(=O)(O)OOS(=O)(=O)O`, the Potency entry was “inactive”.

Take `CCOP(=S)(OCC)Oc1cc(C)nc(C(C)C)n1`: the Potency entry is “inactive”.

Turning to `CCCCC(CC)CO[N+](=O)[O-]` (stereo not given), the Potency result was “inactive”.

Regarding `Cc1ccc(-c2nc3ccc(C)cn3c2CC(=O)N(C)C)cc1`, the Potency result is “inactive”.

As for `C1CCC(NC2CCCCC2)CC1`, the Potency entry is “inactive”.

Turning to `O=Cc1ccco1`, the Potency entry is “inactive”.

In the case of `CCN(CCO)CCO`, the Potency entry is “inactive”.

Take `[N-]=[N+]=CC(=O)OC[C@H](N)C(=O)O`: the Potency entry is “inactive”.

On to `CCCCC(CC)COC(=O)Cl` (stereo not given), for which the Potency entry is “inactive”.

As for `CCC(C)Cl` (stereo not given), the Potency result was “inactive”.

As for `COc1c(C(C)(C)C)cc([N+](=O)[O-])c(C)c1[N+](=O)[O-]`, the Potency result is “inactive”.

Regarding `Oc1ccc(Cl)cc1Cc1ccccc1`, the Potency result is “inactive”.

As for `CCCCn1cc[n+](C)c1`, the Potency result is “inactive”.

For the compound `CCC/C=N/O`, the Potency entry is “inactive”.

Take `CCC(CC)Nc1c([N+](=O)[O-])cc(C)c(C)c1[N+](=O)[O-]`: the Potency result is “inactive”.

As to `Cl/C=C\CCl`, the Potency entry is “inactive”.

For the compound `O=P(O)(O)CN(CP(=O)(O)O)CP(=O)(O)O`, the Potency entry was “inactive”.

The record behind these values is PubChem BioAssay (Tox21).
